Values joined by “and” are separate entries in the source; they are usually repeats but may differ in a detail not shown here. Identical values can stand only once. Records with an inconclusive call do not appear. Where a call stands in place of a potency, no number is given. Where a structure was tested more than once in an assay, its records may differ in their call. Active and inactive are the calls of the source. Unless noted, calls follow the shape of the dose curve; as a rule, active = well fitted curve in the direction sought with a large enough effect in the repeat runs; inconclusive = weak or mixed curves; inactive = no such curve, though single readings can be large; an effect the other way counts as inactive or inconclusive.
Key:
[1] = qHTS assay to identify small molecule agonists of the vitamin D receptor (VDR) signaling pathway - cell viability counter screen (AID 743224); also: nearly all actives have a fitted effect of over 50% in size; also: potency is read from the fitted curve at half-maximal effect
Method in brief: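 Cells: VDR-bla, 2,000/well, settled 4 h. Treatment: compounds in DMSO, 16 h, 37C/5% CO2. Readout: CellTiter-Glo luminescence after 30 min RT.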

[2] = qHTS assay to identify small molecule antagonists of the vitamin D receptor (VDR) signaling pathway - cell viability counter screen (AID 743225); also: nearly all actives have a fitted effect of over 50% in size; also: potency is read from the fitted curve at half-maximal effect
Method in brief: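 Read-out: CellTiter-Glo luminescence measured 30 min after reagent addition at room temperature. Cells were VDR-bla HEK 293T exposed 16 h at 37C, 5% CO2, to compound with 3 nM final calcitriol agonist.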

[3] = qHTS assay to identify small molecule agonists of the NFkB signaling pathway - cell viability counter screen (AID 1159515; calls by dose curve; also: series mostly up to about 61 µM; nearly all actives have a fitted effect of over 55% in size)
Method in brief: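 Cells are seeded (2,000 NFkB-bla ME-180 per well), rested overnight, and dosed with DMSO-dissolved compounds for 5 hr at 37 C. Viability is then read by CellTiter-Glo luminescence after 30 min at room temperature.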

[4] = qHTS assay to identify small molecule agonists of the endoplasmic reticulum stress response signaling pathway (AID 1159516; active = well fitted activation curve with a large enough effect in the signal ratio in the repeat runs, not every such curve was filed as active; the % refers to the signal ratio)
Method in brief: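 Cells are seeded at 1,500 per well and incubated overnight. Compounds in DMSO are added for 5 hr at 37 C, then beta-lactamase FRET substrate for 2 hr at room temperature, and fluorescence at 460 and 530 nm is measured.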

[5] = qHTS assay to identify small molecule agonists of the endoplasmic reticulum stress response signaling pathway - cell viability counter screen (AID 1159517; calls by dose curve;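 also: HeLa cells carrying an ER stress response element beta-lactamase reporter; series mostly up to about 61 µM; nearly all actives have a fitted effect of over 50% in size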)
Method in brief: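 Cytotoxicity of test compounds toward ESRE-bla HeLa cells was assessed after 5 hr exposure. The luminescent CellTiter-Glo signal was measured 30 min after reagent addition.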

[6] = qHTS assay to identify small molecule antagonists of the retinoid-related orphan receptor gamma (ROR-gamma) signaling pathway - cell viability counter screen (AID 1159520); also: nearly all actives have a fitted effect of over 50% in size; also: potency is read from the fitted curve at half-maximal effect
Method in brief: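 Tet-on ROR gamma CHO cells (1,000/well) were plated 4 hr, given compounds in DMSO for 2 hr at 37 C, then induced with 1 uM final doxycycline for 16 hr. Viability was read as ATP by CellTiter-Glo luminescence after 30 min.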

[7] = target: Nuclear receptor ROR-gamma (Homo sapiens) (UniProt P51449); assay: qHTS assay to identify small molecule antagonists of the retinoid-related orphan receptor gamma (ROR-gamma) signaling pathway (AID 1159521; also: nearly all actives have a fitted effect of over 50% in size; also: potency is read from the fitted curve at half-maximal effect)
Method in brief: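 CHO Tet-on RORγ, RORE-luc reporter. Cpd 2 h pre-incubation, then dox hyclate 1 uM final, 16 h, 37 C/5% CO2. ONE-Glo luminescence; decrease = antagonist.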

[8] = qHTS assay to identify small molecule agonists of the AP-1 signaling pathway - cell viability counter screen (AID 1159525; calls by dose curve; also: nearly all actives have a fitted effect of over 55% in size; also: potency is read from the fitted curve at half-maximal effect)
Method in brief: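 Each titration point was normalised to DMSO and tetra n-octyl ammonium bromide controls. The read was Cell Titer Glo luminescence after 30 min at RT, following 5 h compound exposure of ME-180 AP-1-bla cells at 37 °C.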

[9] = qHTS assay to identify small molecule agonists of the AP-1 signaling pathway (AID 1159526; calls by dose curve)
[10] = target: Retinoic acid receptor RXR-alpha (Homo sapiens) (UniProt P19793); assay: qHTS assay to identify small molecule agonists of the RXR signaling pathway (AID 1159527; calls by dose curve; also: nearly all actives have a fitted effect of over 35% in size)
Method in brief: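 Read-out: beta-lactamase FRET ratio (405 nm excitation, 460 and 530 nm emission) after 2 hr substrate loading at room temperature. Cells were RXR-alpha-UAS-bla HEK 293T treated with compounds for 16 hr in 2% charcoal-stripped FBS medium.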

[11] = qHTS assay to identify small molecule agonists of the RXR signaling pathway - cell viability counter screen (AID 1159529); also: nearly all actives have a fitted effect of over 50% in size; also: potency is read from the fitted curve at half-maximal effect
Method in brief: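 HEK 293T RXRa-bla cells, 2% CS-FBS; 5 h settle; cpd 16 h 37 C, 5% CO2; CellTiter-Glo 30 min RT, luminescence. Tetraoctyl ammonium bromide as positive control.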

[12] = qHTS assay to identify small molecule antagonists of the retinoid acid receptor (RAR) signaling pathway - cell viability counter screen (AID 1159551); also: nearly all actives have a fitted effect of over 35% in size; also: potency is read from the fitted curve at half-maximal effect
Method in brief: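 Cells (C3RL4) are plated, incubated overnight, dosed with compound in DMSO, then given retinol at 1 uM final. After 6 h at 37 C, CellTiter-Glo is added and luminescence read following 30 min at room temperature.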

[13] = qHTS assay to identify small molecule antagonists of the retinoic acid receptor (RAR) signaling pathway (AID 1159552; also: nearly all actives have a fitted effect of over 50% in size)
Method in brief: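 Cells of the C3RL4 line were seeded, incubated overnight, then dosed with compounds in DMSO followed immediately by retinol (1 uM final). Six hours later luciferase detection reagent went in; signal was measured after 30 min at RT.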

[14] = qHTS assay to identify small molecule agonists of the retinoic acid receptor (RAR) signaling pathway (AID 1159553); also: potency is read from the fitted curve at half-maximal effect
Method in brief: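 Seed C3RL4 reporter cells at 1,000 per well and incubate overnight at 37 C. Add compounds in DMSO, incubate 6 hr. Add luciferase reagent, wait 30 min at room temperature, read luminescence.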

[15] = qHTS assay to identify small molecule antagonists of the estrogen related receptor (ERR) signaling pathway - cell viability counter screen (AID 1224818); also: series mostly up to about 46 µM
Method in brief: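 ERR cells, 2,000/well; 6 h settle at 37 C/5% CO2; compound pin transfer (DMSO); 17.5 h at 37 C; CellTiter-Fluor, 30 min, fluorescence read.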

[16] = qHTS assay to identify small molecule antagonists of the estrogen related receptor signaling pathway with the pleiotropic PPARgamma coactivator (PGC) cell viability counter screen (AID 1224822;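 also: series mostly up to about 46 µM; viability read after 17.5 h compound exposure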)
Method in brief: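 Multiplexed viability counter screen run in PGC/ERR cells treated with compounds for 17.5 h at 37 C; live-cell protease signal measured by CellTiter-Fluor fluorescence.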

[17] = qHTS assay to identify small molecule antagonists of the estrogen related receptor (ERR) signaling pathway (AID 1224819)
Method in brief: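 qHTS in ERR cells, 2,000/well, 1536 format. Cpd (DMSO) added after 6 h settle, 18 h 37 C. One-Glo luminescence, 30 min RT.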

[18] = qHTS assay to identify small molecule agonists of the estrogen related receptor (ERR) signaling pathway (AID 1224820)
Method in brief: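 Following a 6 h settling period, 2,000 ERR cells per well receive DMSO-dissolved compounds by pin tool and incubate 18 h at 37 C; agonist activity is scored from One-Glo luminescence read 30 min post-addition.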

[19] = test system: estrogen-related receptor alpha (ERRalpha) with PGC-1alpha coactivator, human; assay: qHTS assay to identify small molecule antagonists of the estrogen related receptor signaling pathway with the pleiotropic PPARgamma coactivator (PGC) (AID 1224821; calls by dose curve)
Method in brief: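 Screening used NTP's PGC/ERR cells, dosed via pin tool with compound in DMSO alongside positive and negative controls. After 18 h at 37 C, One-Glo reagent sat 30 min at room temperature before luminescence detection.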

[20] = qHTS assay to identify small molecule agonists of the estrogen related receptor signaling pathway with the pleiotropic PPARgamma coactivator (PGC) (AID 1224823)
Method in brief: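 In this quantitative high-throughput screen, an 18 h, 37 C treatment of PGC/ERR cells with compounds in DMSO preceded a One-Glo luminescence read taken after 30 min at room temperature.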

Retinoic acid receptor RXR-alpha (Homo sapiens), sequence (P19793 whole entry, looked up): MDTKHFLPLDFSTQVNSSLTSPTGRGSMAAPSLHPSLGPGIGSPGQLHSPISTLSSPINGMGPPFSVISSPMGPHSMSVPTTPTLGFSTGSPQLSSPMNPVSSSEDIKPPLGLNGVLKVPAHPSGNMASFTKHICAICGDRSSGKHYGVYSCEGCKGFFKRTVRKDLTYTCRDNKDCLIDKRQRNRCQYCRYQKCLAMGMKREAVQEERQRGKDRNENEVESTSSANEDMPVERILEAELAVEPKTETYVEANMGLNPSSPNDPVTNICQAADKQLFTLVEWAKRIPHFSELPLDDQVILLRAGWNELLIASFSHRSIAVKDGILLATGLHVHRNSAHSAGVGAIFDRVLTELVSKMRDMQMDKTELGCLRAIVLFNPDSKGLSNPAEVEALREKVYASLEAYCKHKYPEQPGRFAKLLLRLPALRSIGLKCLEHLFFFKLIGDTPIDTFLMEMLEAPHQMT

Compound | Potency [1] | Potency [2] | Potency [3] | outcome [4] | Potency [5] | Potency [6] | Potency [7] | Potency [8] | Potency [9] | Potency [10] | Potency [11] | Potency [12] | Potency [13] | Potency [14] | Potency [15] | Potency [16] | Potency [17] | outcome [18] | Potency [19] | outcome [20]
CC(C)CCOCc1ccccc1 | inactive | inactive | inactive | inactive | inactive | inactive | inactive | inactive | inactive | inactive | inactive | inactive | inactive | inactive | – | – | – | – | – | –
Cc1occc(=O)c1OC(=O)C(C)C | inactive | inactive | inactive | inactive | inactive | inactive | inactive | inactive | inactive | inactive | inactive | inactive | inactive | inactive | – | – | – | – | – | –
O=C(O)CCc1ccccc1 | inactive | inactive | inactive | inactive | inactive | inactive | inactive | inactive | inactive | inactive | inactive | inactive | inactive | inactive | – | – | – | – | – | –
O=C(Oc1ccccc1)c1ccccc1O | inactive | inactive | inactive | inactive | inactive | inactive | inactive | inactive | inactive | – | inactive | inactive | inactive | inactive | – | – | – | – | – | –
O=C1NCC2(CCN(CCc3ccccc3)CC2)O1 | inactive | inactive | inactive | inactive | inactive | inactive | inactive | inactive | inactive | – | inactive | inactive | inactive | inactive | inactive | inactive | – | – | – | –
C=C(C)C1CC=C(C)C(OC(C)=O)C1 (stereo not drawn) | inactive | inactive | inactive | inactive | inactive | inactive | inactive | inactive | inactive | – | inactive | inactive | inactive | inactive | – | – | – | – | – | –
CN(C)c1ccc2nc3ccc(=[N+](C)C)cc-3sc2c1 | 49 µM (active) and 2.98 µM (active) | inactive and 21.9 µM (active) | inactive | inactive | inactive | 16.6 µM (active) and 13.7 µM (active) | inactive and 34.4 µM (active) | 16.7 µM (active) and 43.6 µM (active) | – | – | inactive | 13.1 µM (active) and 30.6 µM (active) and 23.7 µM (active) | – | 2.94 µM (active) and 1.37 µM (active) and 1.68 µM (active) | – | – | – | – | – | –
c1cnc2cc3c(cc2n1)C1CNCC3C1 | inactive | inactive | inactive | inactive | inactive | – | inactive | inactive | inactive | inactive | inactive | inactive | inactive | inactive | inactive | inactive | inactive | inactive | inactive | inactive
O=C1CC2(CCCC2)CC(=O)N1CCCCN1CCN(c2ncccn2)CC1 | inactive | inactive | inactive | inactive | inactive | inactive | 27.3 µM (active) and inactive | inactive | inactive | – | inactive | inactive | inactive | inactive | inactive | inactive | inactive | inactive | inactive | inactive
Cc1cc(C(C)(C)C)c(O)c(C(C)(C)C)c1 | inactive | inactive | inactive | inactive | inactive | inactive | – | inactive | inactive | – | inactive | inactive | – | – | – | – | – | – | – | –
O=C(O)c1cc(Cl)cc(Cl)c1 | inactive | inactive | inactive | inactive | inactive | inactive | inactive | inactive | inactive | – | inactive | inactive | inactive | inactive | – | – | – | – | – | –
CC(C)(C)NCC(O)COc1ccccc1OCC1CCCO1 (stereo not drawn) | inactive | inactive | inactive | inactive | inactive | inactive | inactive | inactive | inactive | – | inactive | inactive | inactive | inactive | – | – | – | – | – | –
O | inactive | inactive | inactive | inactive | inactive | inactive | – | inactive | inactive | – | inactive | inactive | – | – | – | – | – | – | – | –
CCC(C)(C)C(=O)O[C@H]1C[C@@H](C)C=C2C=C[C@H](C)[C@H](CC[C@@H]3C[C@@H](O)CC(=O)O3)[C@H]21 | inactive | inactive | inactive | inactive | inactive | 9.44 µM (active) | 3.86 µM (active) and 841 nM (active) | inactive | inactive | – | 12 µM (active) | inactive | – | inactive | – | – | – | – | – | –
c1ccc2c(c1)CCCC2C1=NCCN1 (stereo not drawn) | inactive | inactive | inactive | inactive | inactive | inactive | inactive | inactive | inactive | – | inactive | inactive | inactive | inactive | inactive | inactive | – | – | – | –
O=C(Cl)c1cccc(C(=O)Cl)c1 | inactive | inactive | inactive | inactive | inactive | inactive | inactive | inactive | inactive | – | inactive | inactive | – | – | – | – | – | – | – | –
CC1COc2c(N3CCN(C)CC3)c(F)cc3c(=O)c(C(=O)O)cn1c23 (stereo not drawn) | inactive | inactive | inactive | inactive | inactive | inactive | inactive | inactive | inactive | – | inactive | inactive | inactive | inactive | inactive | inactive | – | – | – | –
CCCOC(=O)c1cc(O)c(O)c(O)c1 | inactive | inactive | inactive | inactive | inactive | inactive | 27.2 µM (active) | inactive | inactive | – | inactive | inactive | inactive | – | – | – | – | – | – | –

Reference: PubChem BioAssay (Tox21)
